Records with an inconclusive call do not appear. Calls of active or inactive are those of the source. Calls come from the whole dose curve; as a rule, active = well fitted inhibition curve with a large enough effect; inconclusive = small, poorly fitted or top-dose-only effect; inactive = flat fitted curve, though single readings scatter.
Key:
Assay in all cases: qHTS profiling for inhibitors of Plasmodium falciparum proliferation (AID 504749); note: nearly all actives have a fitted effect of over 60% in size
Settings in all cases: P. falciparum in erythrocytes, SYBR Green DNA, 72 h; series mostly up to 28.7 µM
[1] = tested on: CP185
Procedure, shortened: (§1)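 SYBR Green fluorescence (ex 485 nm, em 535 nm) reports parasite DNA after 72 h compound exposure of infected red cells at 0.3% parasitemia, 2.5% hematocrit; signal normalized to 0.29 uM artemisinin and vehicle wells.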

[2] = tested on: CP191
Procedure, shortened: as §1

[3] = tested on: CP192
Procedure, shortened: as §1

[4] = tested on: CP194
Procedure, shortened: as §1

[5] = tested on: CP201
Procedure, shortened: as §1

[6] = tested on: CP211
Procedure, shortened: as §1

[7] = tested on: CP215
Procedure, shortened: as §1

[8] = tested on: CP217
Procedure, shortened: as §1

[9] = tested on: CP237
Procedure, shortened: as §1

[10] = tested on: CP238
Procedure, shortened: as §1

Measured: Potency
Potency is the fitted concentration of half-maximal effect.

NC(N)=Nc1nc(CSCC/C(N)=N/S(N)(=O)=O)cs1
inactive: all assays above

O=C(O)c1c(Cl)c(Cl)c(Cl)c(Cl)c1-c1c2cc(I)c(=O)c(I)c-2oc2c(I)c(O)c(I)cc12
inactive: all assays above

Clc1ccc(Cn2c(CN3CCCC3)nc3ccccc32)cc1
not listed: [7] | [9]
inactive: all other assays above

CCN(CC)CCNC(=O)c1ccc(N)cc1
inactive: all assays above

O=c1[nH]cnc2c1ncn2[C@H]1CC[C@@H](CO)O1
not listed: [2]
inactive: all other assays above

CC(=O)O[C@]1(C(C)=O)CC[C@H]2[C@@H]3C=C(Cl)C4=CC(=O)[C@@H]5C[C@@H]5[C@]4(C)[C@H]3CC[C@@]21C
inactive: [1] | [10]

O=C(O)c1cc(-c2ccccc2)nc2ccccc12
inactive: all assays above

CCCNC(=O)NS(=O)(=O)c1ccc(Cl)cc1
inactive: all assays above

Cc1cccc(C)c1OCC(C)N (configuration not stated)
active: [9] 6.31 µM
not listed: [2] | [4]
inactive: all other assays above

NCCS
inactive: all assays above

O=C1Nc2ccc(Cl)cc2C(C#CC2CC2)(C(F)(F)F)O1 (configuration not stated)
not listed: [4] | [7]
inactive: all other assays above

CC/C(=C(\c1ccccc1)c1ccc(OCCN(C)C)cc1)c1ccccc1
active: [8] 11.2 µM
inactive: [3]

O=C(O)Cc1cccc2ccccc12
inactive: all assays above

CCCCCN(C)CCC(O)(P(=O)(O)O)P(=O)(O)O
inactive: all assays above

C[C@@H](O)[C@H]1C(=O)N2C(C(=O)O)=C(S[C@@H]3CN[C@H](C(=O)N(C)C)C3)[C@H](C)[C@H]12
inactive: all assays above

CN(C)CCC(c1ccccc1)c1ccccn1 (configuration not stated)
inactive: [2] | [5] | [6] | [8] | [9] | [10]

CC1=C(/C=C/C(C)=C/C=C/C(C)=C/C(=O)Nc2ccc(O)cc2)C(C)(C)CCC1
active: [2] 7.94 µM | [3] 9.53 µM | [4] 13.5 µM | [6] 10.7 µM | [7] 10.7 µM

C[N+](C)(C)CCCCCC[N+](C)(C)C
inactive: all assays above

CC(=O)CCCCn1c(=O)c2c(ncn2C)n(C)c1=O
inactive: all assays above

CCN1CCC[C@H]1CNC(=O)c1cc(S(N)(=O)=O)ccc1OC
inactive: all assays above

COCCCCC(=NOCCN)c1ccc(C(F)(F)F)cc1
inactive: [3]

CCOC(=O)O[C@]1(C(=O)OCCl)CC[C@@H]2[C@H]3CCC4=CC(=O)C=C[C@]4(C)[C@@H]3[C@@H](O)C[C@@]21C
not listed: [7]
inactive: all other assays above

CCN(CC)CCOC(=O)c1ccc(N)cc1
inactive: all assays above

O=C1NCC2(CCN(CCc3ccccc3)CC2)O1
inactive: all assays above

O=C(NCCN1CCOCC1)c1ccc(Cl)cc1
inactive: all assays above

Cc1cnc(C(=O)O)c[n+]1[O-]
inactive: all assays above

CCN(CC)C(=O)c1ccc(O)c(OC)c1
inactive: all assays above

CC1(C)O[C@H]2C[C@@H]3[C@H]4CCC5=CC(=O)C=C[C@]5(C)[C@@]4(F)[C@@H](O)C[C@]3(C)[C@]2(C(=O)CO)O1
inactive: all assays above

COc1ccccc1N1CCN(CCCNc2cc(=O)n(C)c(=O)n2C)CC1
inactive: all assays above

COc1ccc(Cc2nccc3cc(OC)c(OC)cc23)cc1OC
not listed: [7]
inactive: all other assays above

CC(=O)N[C@@H](CS)C(=O)O
inactive: all assays above

O=C1NC(=O)C(c2ccccc2)(c2ccccc2)N1
inactive: all assays above

CC(=O)c1ccc(S(=O)(=O)NC(=O)NC2CCCCC2)cc1
inactive: all assays above

Reference: PubChem BioAssay (NCATS)
